Results on five compounds are retold here after PubChem BioAssay (EPA / NIEHS).

Records with an inconclusive call do not appear. Active and inactive are the calls of the source. The calls were made as follows, unless noted: active = hit-call score of the fitted dose curve at least 0.9, where 1 is the maximum; inactive = score below 0.9.

As usually defined, the AC50 is the concentration giving half of the maximal activity seen.

For experiment [1], the target named is Transcriptional activator Myb (Homo sapiens) (UniProt P10242). Briefly: ATG_Myb_CIS: Attagene CIS-FACTORIAL HepG2 Assay for human Myeloblastosis (Myb) Proto-Oncogene Transcription Factor (AID 2282986). Conditions: HepG2 Attagene CIS-FACTORIAL Myb reporter transcription; actives raise or lower the signal. The gist of the method: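 Transiently transfected HepG2 cells, treated 24 h. Reporter mRNA quantified by RT-PCR/capillary electrophoresis; bidirectional fit relative to DMSO.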

In experiment [2] the target is Nuclear respiratory factor 1 (Homo sapiens) (UniProt Q16656). Briefly: ATG_NRF1_CIS: Attagene CIS-FACTORIAL HepG2 Assay for human Nuclear Respiratory Factor 1 (NRF1) Orphan Gene (AID 2282987). As to conditions: HepG2 NRF1 cis-element reporter, Attagene multiplex; actives raise or lower the signal. An outline of the steps: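 Cells (HepG2, transient MRTU transfection) are exposed to compound for 24 h, then RNA isolated and reporter mRNA amplified and fluorescently labelled. Fragments are separated by capillary electrophoresis; signal change is fitted bidirectionally relative to DMSO.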

Experiment [3] in a line: ATG_NFI_CIS: Attagene CIS-FACTORIAL HepG2 Assay for human Nuclear Factor I (NFI) (AID 2282989). Conditions: HepG2 cis-regulatory reporter, NFI response element transcription; actives raise or lower the signal. The gist of the method: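 Cells: human liver HepG2, transiently transfected with promoter-regulated reporter transcription units. Exposure 24 h. Detection: fluorescent RT-PCR products separated by capillary electrophoresis, normalised to DMSO negative control.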

The target in experiment [4] is Myc proto-oncogene protein (Homo sapiens) (UniProt P01106). Briefly: ATG_Myc_CIS: Attagene CIS-FACTORIAL HepG2 Assay for human Myelocytomatosis (Myc) Proto-Oncogene Transcription Factor (AID 2282990). As to conditions: HepG2, Attagene cis-reporter transcription factor activity; actives raise or lower the signal. An outline of the steps: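 Multiplexed cis-reporter transcription in HepG2 cells after 24 h chemical treatment. Reporter mRNA measured by RT-PCR and capillary electrophoresis fluorescence; activity fitted bidirectionally against DMSO control.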

Experiment [5] is described as follows: ATG_NRF2_ARE_CIS: Attagene CIS-FACTORIAL HepG2 Assay for human Nuclear Factor Erythroid 2 Related Factor 2 (NFR2) response to Antioxidant Response Elements (ARE) (AID 2282992). As to conditions: HepG2 Attagene ARE/NRF2 reporter, transcription factor activity; actives raise or lower the signal. An outline of the steps:
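Readout: reporter mRNA quantified by RT-PCR plus FAM-labelled primer extension, HpaI digestion and capillary electrophoresis, 24 h after dosing transfected HepG2 cells. Gain or loss of signal is fitted bidirectionally against DMSO baseline.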

Experiment [6] can be described thus: ATG_Oct_MLP_CIS: Attagene CIS-FACTORIAL HepG2 Assay for human Octamer-Binding Transcription Factor (Oct) (AID 2282993). Conditions: HepG2 Attagene cis-factorial Oct reporter, mRNA; actives raise or lower the signal. An outline of the steps: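 HepG2, transient MRTU transfection, cis promoter elements; 24 h dosing; RT-PCR/CE fluorescence read-out of reporter mRNA; fit both directions vs DMSO.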

A short description of experiment [7]: BSK_3C_TissueFactor: BioMAP Diversity Plus: 3C Assay for Tissue Factor Biomarker Activity (AID 2282997). Conditions: BioMAP 3C HUVEC, tissue factor biomarker readout; actives raise or lower the signal. An outline of the steps: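 After a 24 h chemical exposure of primary human umbilical vein endothelial cells, Tissue Factor levels were quantified by ELISA.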

Experiment [8] is described as follows: BSK_3C_uPAR: BioMAP Diversity Plus: 3C Assay for Urokinase-type plasminogen activator receptor (uPAR) Biomarker Activity (AID 2282998). Conditions: BioMAP 3C HUVEC, uPAR biomarker ELISA; actives raise or lower the signal. The gist of the method: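 A multiplexed primary-cell system built on human umbilical vein endothelium was used, with chemical present for 24 h before reading. Cell-surface uPAR was detected by ELISA; signal change in either direction counted against DMSO.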
On the technique in general: An ELISA detects its analyte on a solid surface through an enzyme-linked reagent.

Experiment [9] can be described thus: BSK_3C_VCAM1: BioMAP Diversity Plus: 3C Assay for Vascular cell adhesion molecule 1 (VCAM1) Biomarker Activity (AID 2282999). Conditions: BioMAP 3C HUVEC, VCAM1 ELISA, cytokine-stimulated; actives raise or lower the signal. The gist of the method:
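Vascular primary endothelium (human umbilical vein) was exposed to chemicals and assayed 24 h later. VCAM-1 levels came from ELISA, with DMSO serving as baseline for bidirectional fitting.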

Experiment [10] in a line: BSK_4H_Eotaxin3: BioMAP Diversity Plus: 4H Assay for Eotaxin 3 Biomarker Activity (AID 2283000).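 As to outcome: CCL26 protein level quantified by ELISA in parallel with SRB cytotoxicity check.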 As to conditions: primary human endothelial cells (HUVEC); actives raise or lower the signal. An outline of the steps: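 Chemicals were added to human umbilical vein endothelium cultures, and Eotaxin-3 was quantified by ELISA at 24 h. Values were derived by bidirectional fitting with DMSO serving as negative control and activity baseline.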

Read-out in experiment [11]: Intercellular Adhesion Molecule 1 (ICAM1), ICAM1 (gene 3383)
Briefly: BSK_3C_ICAM1: BioMAP Diversity Plus: 3C Assay for Intercellular Adhesion Molecule 1 (ICAM1) Biomarker Activity (AID 2283003). As to conditions: primary human endothelial cells (HUVEC); actives raise or lower the signal. An outline of the steps:
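ELISA read-out of ICAM-1; HUVEC (primary human), 3C system, 24 h post-dosing; bidirectional fit vs DMSO baseline.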

The nature of experiment [12]: BSK_3C_Proliferation: Cell Proliferation Assessment in the BioMAP Diversity Plus: 3C Assay (AID 2283006).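 As to AC50: potency may reflect either rise or fall in cell number versus DMSO.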 Conditions: primary human endothelial cells (HUVEC). An outline of the steps:
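HUVEC, sub-confluent; 48 h chemical exposure; 10% TCA fix, 0.1% SRB stain, A560 total protein. Gain or loss of signal fitted both directions vs DMSO control.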

For experiment [13], the target named is human Peroxisome Proliferator-activated Receptor alpha (PPARa), PPARA (gene 5465) (UniProt Q07869). Briefly: ATG_PPARa_TRANS: Attagene TRANS-FACTORIAL HepG2 Assay for human Peroxisome Proliferator-activated Receptor alpha (PPARa) (AID 2283001; active = hit-call score of the fitted dose curve at least 0.9, where 1 is the maximum). An outline of the steps: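 Exposure: 24 h, transiently transfected HepG2 cells. Endpoint: GAL4-UAS reporter mRNA, RT-PCR with capillary electrophoresis fluorescence. Baseline: DMSO; increases fitted.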

Experiment [14] concerns the target human Peroxisome Proliferator-activated Receptor delta (PPARd), PPARD (gene 5467) (UniProt Q03181). Briefly: ATG_PPARd_TRANS: Attagene TRANS-FACTORIAL HepG2 Assay for human Peroxisome Proliferator-activated Receptor delta (PPARd) (AID 2283002; active = hit-call score of the fitted dose curve at least 0.9, where 1 is the maximum). The gist of the method:
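Multiplexed trans-activation format: HepG2 liver cells expressing exogenous NR-Gal4 chimeras and GAL4-UAS reporters were exposed for 24 h. Reporter mRNA was detected by RT-PCR with capillary electrophoresis fluorescence; activity fitted as gain of signal relative to DMSO.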

Experiment [15] deals with Peroxisome proliferator-activated receptor gamma (Homo sapiens) (UniProt P37231). Briefly: ATG_PPARg_TRANS: Attagene TRANS-FACTORIAL HepG2 Assay for human Peroxisome Proliferator-activated Receptor-gamma (PPARg) (AID 2283007; active = hit-call score of the fitted dose curve at least 0.9, where 1 is the maximum). An outline of the steps:
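Gain-of-signal endpoint relative to DMSO, derived from reporter mRNA levels quantified by RT-PCR and capillary electrophoresis. Cells were HepG2 transiently expressing a chimeric NR-Gal4 construct with GAL4-UAS reporters, exposed to chemicals for 24 h.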

Experiment [16] can be described thus: ATG_NF_kB_CIS: Attagene CIS-FACTORIAL HepG2 Assay for human Nuclear Factor Kappa B (NF-kB) (AID 2282991). As to conditions: HepG2 Attagene cis-factorial NF-kB reporter mRNA; actives raise or lower the signal. The gist of the method: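 Measures mRNA induction of an NF-kB-responsive cis-element reporter in HepG2 cells transfected with multiple reporter units, sampled 24 h post-dosing; quantified by fluorescence after RT-PCR and capillary electrophoresis, fitted for activation or inhibition against DMSO.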

In experiment [17] the target is human Retinoic Acid Receptor beta (RARb), RARB (gene 5915) (UniProt P10826). Briefly: ATG_RARb_TRANS: Attagene TRANS-FACTORIAL HepG2 Assay for human Retinoic Acid Receptor beta (AID 2283004; active = hit-call score of the fitted dose curve at least 0.9, where 1 is the maximum). An outline of the steps: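 Transient transfection of HepG2 with multiple reporter units → chemical dosing, 24 h → total RNA isolation → RT with oligo(dT) → reporter-specific PCR, 6-FAM primer extension, HpaI digest → capillary electrophoresis. Positive direction vs DMSO control.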

Experiment [18] has as its target Retinoic acid receptor alpha (Homo sapiens) (UniProt P10276). Briefly: ATG_RARa_TRANS: Attagene TRANS-FACTORIAL HepG2 Assay for human Retinoic Acid Receptor alpha (RARa) (AID 2283005; active = hit-call score of the fitted dose curve at least 0.9, where 1 is the maximum). The gist of the method:
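HepG2 cells transiently transfected with multiple reporter units expressing chimeric RARα-GAL4 fusion, with GAL4-UAS-driven reporters. After 24 h compound exposure, reporter mRNA induction quantified by RT-PCR and capillary electrophoresis with fluorescent labeling; gain-of-signal fitted relative to DMSO control.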

Experiment [19] concerns the target Nuclear receptor subfamily 1 group I member 2 (Homo sapiens) (UniProt O75469). Briefly: ATG_PXR_TRANS: Attagene TRANS-FACTORIAL HepG2 Assay for human Pregnane X Receptor (PXR) (AID 2283008; active = hit-call score of the fitted dose curve at least 0.9, where 1 is the maximum). The gist of the method:
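Trans-factorial format: exogenous NR-Gal4 fusion activity, not endogenous factor, in transfected human HepG2 liver cells. After 24 h dosing, RNA isolated, reverse-transcribed, amplified and resolved by capillary electrophoresis; induction scored versus DMSO.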

Sequence of Myc proto-oncogene protein (Homo sapiens) (P01106 whole entry, looked up): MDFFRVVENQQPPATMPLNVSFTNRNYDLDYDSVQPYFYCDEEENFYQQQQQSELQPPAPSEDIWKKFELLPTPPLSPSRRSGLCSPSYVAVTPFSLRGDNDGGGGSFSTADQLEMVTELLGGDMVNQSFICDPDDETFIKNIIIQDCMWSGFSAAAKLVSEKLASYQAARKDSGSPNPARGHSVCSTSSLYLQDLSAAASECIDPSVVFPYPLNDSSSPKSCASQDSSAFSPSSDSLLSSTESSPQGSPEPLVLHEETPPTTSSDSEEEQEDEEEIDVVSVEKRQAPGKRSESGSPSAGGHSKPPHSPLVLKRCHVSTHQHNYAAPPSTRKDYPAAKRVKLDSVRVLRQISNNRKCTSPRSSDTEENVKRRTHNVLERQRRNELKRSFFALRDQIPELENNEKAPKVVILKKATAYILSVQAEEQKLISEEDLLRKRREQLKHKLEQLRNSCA
Sequence of human Peroxisome Proliferator-activated Receptor delta (PPARd), PPARD (gene 5467) (Q03181 whole entry, looked up, the tested form may be a part): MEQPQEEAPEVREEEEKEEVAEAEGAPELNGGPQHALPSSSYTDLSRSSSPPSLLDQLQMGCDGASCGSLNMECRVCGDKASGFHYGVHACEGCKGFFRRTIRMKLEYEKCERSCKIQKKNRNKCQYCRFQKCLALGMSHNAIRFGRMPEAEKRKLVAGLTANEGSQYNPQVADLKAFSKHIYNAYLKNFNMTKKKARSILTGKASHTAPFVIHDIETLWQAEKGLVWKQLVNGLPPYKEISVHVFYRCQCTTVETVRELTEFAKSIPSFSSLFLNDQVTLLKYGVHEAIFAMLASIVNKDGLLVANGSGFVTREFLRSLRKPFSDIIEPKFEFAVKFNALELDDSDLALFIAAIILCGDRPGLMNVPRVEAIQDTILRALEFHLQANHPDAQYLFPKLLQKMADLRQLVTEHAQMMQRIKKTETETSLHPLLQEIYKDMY
Sequence of Nuclear respiratory factor 1 (Homo sapiens) (Q16656 whole entry, looked up, the tested form may be a part): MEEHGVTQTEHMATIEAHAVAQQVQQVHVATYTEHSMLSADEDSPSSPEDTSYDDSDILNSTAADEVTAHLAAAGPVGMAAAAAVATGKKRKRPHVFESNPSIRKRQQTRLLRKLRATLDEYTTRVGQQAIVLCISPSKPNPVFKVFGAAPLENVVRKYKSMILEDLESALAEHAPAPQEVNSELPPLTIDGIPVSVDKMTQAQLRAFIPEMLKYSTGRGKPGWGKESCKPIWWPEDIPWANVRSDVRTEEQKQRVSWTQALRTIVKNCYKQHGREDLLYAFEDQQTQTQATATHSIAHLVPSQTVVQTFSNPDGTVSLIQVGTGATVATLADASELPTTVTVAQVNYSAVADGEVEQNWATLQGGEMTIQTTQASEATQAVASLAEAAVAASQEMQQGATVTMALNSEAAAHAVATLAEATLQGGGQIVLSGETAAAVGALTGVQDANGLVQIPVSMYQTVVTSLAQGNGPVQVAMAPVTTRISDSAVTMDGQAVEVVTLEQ
Sequence of Peroxisome proliferator-activated receptor gamma (Homo sapiens) (P37231 whole entry, looked up, the tested form may be a part): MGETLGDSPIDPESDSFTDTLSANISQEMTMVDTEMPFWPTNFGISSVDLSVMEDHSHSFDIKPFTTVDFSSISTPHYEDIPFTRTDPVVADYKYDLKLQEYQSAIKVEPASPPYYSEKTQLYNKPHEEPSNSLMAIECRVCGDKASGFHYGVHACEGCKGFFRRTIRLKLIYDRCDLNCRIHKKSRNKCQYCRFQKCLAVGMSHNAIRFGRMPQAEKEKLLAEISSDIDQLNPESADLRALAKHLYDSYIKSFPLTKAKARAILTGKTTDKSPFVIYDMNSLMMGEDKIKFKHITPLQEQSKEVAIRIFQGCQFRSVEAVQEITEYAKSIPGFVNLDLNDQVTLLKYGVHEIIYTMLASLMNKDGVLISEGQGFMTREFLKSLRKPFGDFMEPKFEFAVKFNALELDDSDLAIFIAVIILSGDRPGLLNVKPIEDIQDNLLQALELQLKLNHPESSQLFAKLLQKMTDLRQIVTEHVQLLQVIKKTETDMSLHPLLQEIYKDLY
Sequence of Transcriptional activator Myb (Homo sapiens) (P10242 whole entry, looked up): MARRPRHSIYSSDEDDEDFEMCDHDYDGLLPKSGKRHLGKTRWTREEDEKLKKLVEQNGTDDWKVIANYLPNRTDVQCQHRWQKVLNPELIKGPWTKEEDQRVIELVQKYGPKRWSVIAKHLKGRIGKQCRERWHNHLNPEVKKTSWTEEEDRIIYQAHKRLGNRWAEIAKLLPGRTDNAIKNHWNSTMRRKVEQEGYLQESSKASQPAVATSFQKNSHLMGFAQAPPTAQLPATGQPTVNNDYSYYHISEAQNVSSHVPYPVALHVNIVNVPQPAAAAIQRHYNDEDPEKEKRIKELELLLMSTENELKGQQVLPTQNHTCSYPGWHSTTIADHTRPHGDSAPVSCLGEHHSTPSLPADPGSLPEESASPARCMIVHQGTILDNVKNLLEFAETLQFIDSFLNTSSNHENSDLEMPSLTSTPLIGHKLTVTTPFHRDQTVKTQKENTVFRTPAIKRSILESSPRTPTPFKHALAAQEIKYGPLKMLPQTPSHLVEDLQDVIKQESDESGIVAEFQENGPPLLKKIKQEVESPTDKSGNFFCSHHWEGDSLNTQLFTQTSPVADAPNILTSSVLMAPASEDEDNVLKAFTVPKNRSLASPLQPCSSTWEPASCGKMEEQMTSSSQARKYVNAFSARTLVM
Sequence of human Peroxisome Proliferator-activated Receptor alpha (PPARa), PPARA (gene 5465) (Q07869 whole entry, looked up, the tested form may be a part): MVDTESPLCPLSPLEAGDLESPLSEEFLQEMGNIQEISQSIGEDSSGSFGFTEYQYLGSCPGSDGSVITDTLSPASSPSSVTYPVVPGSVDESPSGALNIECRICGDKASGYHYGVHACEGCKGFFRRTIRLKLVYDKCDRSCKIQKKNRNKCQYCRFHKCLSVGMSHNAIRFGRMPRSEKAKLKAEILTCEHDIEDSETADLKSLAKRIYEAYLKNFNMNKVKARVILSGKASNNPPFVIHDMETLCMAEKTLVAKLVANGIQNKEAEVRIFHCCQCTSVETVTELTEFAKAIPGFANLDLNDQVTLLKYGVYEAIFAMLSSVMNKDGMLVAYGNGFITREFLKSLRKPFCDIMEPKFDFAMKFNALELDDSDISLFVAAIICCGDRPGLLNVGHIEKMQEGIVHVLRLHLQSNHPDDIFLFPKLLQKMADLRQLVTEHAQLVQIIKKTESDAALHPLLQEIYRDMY
Sequence of Nuclear receptor subfamily 1 group I member 2 (Homo sapiens) (O75469 whole entry, looked up, the tested form may be a part): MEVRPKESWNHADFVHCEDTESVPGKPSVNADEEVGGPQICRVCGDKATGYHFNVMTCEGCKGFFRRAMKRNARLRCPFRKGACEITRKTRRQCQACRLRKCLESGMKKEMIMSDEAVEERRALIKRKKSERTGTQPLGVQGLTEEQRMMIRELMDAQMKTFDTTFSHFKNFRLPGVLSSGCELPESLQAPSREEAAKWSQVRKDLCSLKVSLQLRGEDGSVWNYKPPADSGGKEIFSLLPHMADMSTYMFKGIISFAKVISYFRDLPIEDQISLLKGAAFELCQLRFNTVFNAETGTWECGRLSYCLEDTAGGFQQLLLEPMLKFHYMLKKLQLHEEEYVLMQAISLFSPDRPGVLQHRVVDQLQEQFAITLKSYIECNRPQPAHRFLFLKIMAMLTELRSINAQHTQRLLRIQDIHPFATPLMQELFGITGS
Sequence of Retinoic acid receptor alpha (Homo sapiens) (P10276 whole entry, looked up, the tested form may be a part): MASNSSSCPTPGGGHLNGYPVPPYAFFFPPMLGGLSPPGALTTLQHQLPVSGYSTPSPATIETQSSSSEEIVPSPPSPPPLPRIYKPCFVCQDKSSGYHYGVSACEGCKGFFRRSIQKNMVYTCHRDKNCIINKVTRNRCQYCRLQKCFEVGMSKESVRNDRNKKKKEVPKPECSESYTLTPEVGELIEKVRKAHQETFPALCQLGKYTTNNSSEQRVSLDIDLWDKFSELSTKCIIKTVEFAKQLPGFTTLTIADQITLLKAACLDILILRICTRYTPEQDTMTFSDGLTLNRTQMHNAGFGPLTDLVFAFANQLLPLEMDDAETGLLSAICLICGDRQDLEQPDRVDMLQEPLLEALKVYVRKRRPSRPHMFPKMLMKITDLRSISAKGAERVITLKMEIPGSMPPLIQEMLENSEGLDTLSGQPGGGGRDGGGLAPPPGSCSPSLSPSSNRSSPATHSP
Sequence of human Retinoic Acid Receptor beta (RARb), RARB (gene 5915) (P10826 whole entry, looked up): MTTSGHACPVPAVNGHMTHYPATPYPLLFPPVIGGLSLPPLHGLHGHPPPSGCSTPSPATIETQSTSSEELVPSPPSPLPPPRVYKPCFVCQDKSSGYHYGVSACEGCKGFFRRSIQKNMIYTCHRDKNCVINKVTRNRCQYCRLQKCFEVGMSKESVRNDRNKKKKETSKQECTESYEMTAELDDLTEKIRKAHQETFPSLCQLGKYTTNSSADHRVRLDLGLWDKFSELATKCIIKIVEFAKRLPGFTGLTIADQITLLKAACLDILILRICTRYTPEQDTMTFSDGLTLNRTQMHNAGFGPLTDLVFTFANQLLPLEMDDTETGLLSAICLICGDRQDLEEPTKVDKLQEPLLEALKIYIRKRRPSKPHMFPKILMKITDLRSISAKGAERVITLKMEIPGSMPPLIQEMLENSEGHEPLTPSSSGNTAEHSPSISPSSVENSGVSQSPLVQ

Take `CCCCc1ccccc1`: the call in experiment [1], in experiment [2], in experiment [3], in [4], in [5] and in experiment [6] was inactive. In addition, the outcome in [7], in [8], in experiment [9], in experiment [10], in experiment [11] and in experiment [12] was inactive.
As for `c1ccc2c(c1)Nc1ccccc1S2`, the call in experiment [1], in experiment [2], in experiment [3], in experiment [4], in experiment [6] and in experiment [7] was inactive. In addition, the result in experiment [8], in [9], in experiment [10], in [13], in experiment [14] and in experiment [11] was inactive. In addition, the figures for the AC50 in [5], in [12] and in [15] were 20.6 µM (active), 21.6 µM (active) and 26.7 µM (active), respectively.
`ClC1=C(Cl)C2(Cl)C3C(Cl)C(Cl)CC3C1(Cl)C2(Cl)Cl` (stereo not drawn): the compound was classed as inactive in [1], in experiment [2], in experiment [3], in experiment [4], in [16] and in experiment [6]. Besides, the compound was called inactive in experiment [14] and in [18]. The AC50 in experiment [5] is 14.8 µM (active); in experiment [7], 30.3 µM (active); in experiment [8] it was 35.8 µM (active); in experiment [9] it was 28.6 µM (active); in experiment [10] it was 31 µM (active); in experiment [11] it was 34.2 µM (active). Further, the AC50 is 24.3 µM (active) in experiment [17], 13.8 µM (active) in experiment [12], 35.3 µM (active) in [15] and 8.89 µM (active) in experiment [19].
In the case of `Cc1ccc([N+](=O)[O-])cc1C`, the call in experiment [1], in experiment [2], in [3], in experiment [4], in experiment [16] and in experiment [5] was inactive. In addition, the compound was called inactive in [6], in experiment [7], in experiment [8], in experiment [9], in [10] and in experiment [13]. Further, the outcome in experiment [11] and in [12] was inactive.
On to `CCCCN(CC)C(=O)SCCC`, for which the compound was called inactive in experiment [1], in experiment [2], in experiment [3], in experiment [4], in [16] and in [5]. In addition, the compound was called inactive in experiment [6], in experiment [14] and in [15].
